PubChem BioAssay AID2284366 (EPA ToxCast)
Results filed as inconclusive are left out. The source made the active and inactive calls. The calls were made as follows: active = hit-call score of the fitted dose curve at least 0.9, where 1 is the maximum; inconclusive = response in the unintended direction; inactive = score below 0.9.

test system: zebrafish Peroxisome Proliferator-activated Receptor gamma (PPARg), gene 557037; assay: ATG_zfPPARg_EcoTox2: Attagene TRANS-FACTORIAL EcoTox-2 HepG2 Assay for zebrafish Peroxisome Proliferator-activated Receptor gamma (PPARg)
Description: ATG_EcoTox2 is a cell-based, multiplexed assay created by modifying the existing Attagene TRANS-FACTORIAL system to include a panel of nuclear receptors from some or all the following species: human (Homo sapiens), african clawed frog (Xenopus laevis), rainbow trout (Oncorhynchus mykiss), japanese medaka (Oryzias latipes), and zebrafish (Danio rerio). The ECOTOX2-FACTORIAL format uses HepG2, a human liver cell line, with measurements taken at 24 hours after chemical dosing in a 24-well plate. ATG_zfPPARg_EcoTox2 is one of 29 assay components calculated in the ATG_EcoTox2 assay. It is designed to make measurements of mRNA induction, a form of inducible reporter, as detected with fluorescence intensity signals by Reverse transcription polymerase chain reaction (RT-PCR) and Capillary electrophoresis technology.The assay endpoint ATG_zfPPARg_EcoTox2 was analyzed in the positive analysis fitting direction relative to DMSO as the negative control and baseline of activity. Using a type of inducible reporter, measures of mRNA for gain-of-signal activity can be used to understand the reporter gene at the transcription factor-level as they relate to the gene PPARg. Furthermore, this assay endpoint can be referred to as a primary readout, because this assay has produced multiple assay endpoints where this one serves a reporter gene function. To generalize the intended target to other relatable targets, this assay endpoint is annotated to the nuclear receptor intended target family, where the subfamily is non-steroidal.
Human liver HepG2 cells are transiently transfected with multiple reporter transcription units (MRTUs) in 6-well plates using FuGene 6 reagent (Roche; 3 ml FuGene/1 mg DNA). The MRTU constructs are regulated by a cis-regulating element (promoter). Each RTU expresses a GAL4-UAS that regulates the transcription of a nearby target reporter gene sequence. A major difference between the CIS and TRANS system is that in CIS activities of endogenous TFs are measured, whereas the TRANS assay evaluates changes in activities of exogenous, chimeric NR-Gal4 proteins. […] At the end of 24 hour incubation, total RNA was isolated using TriZol reagent (Invitrogen). The isolated RNA is then reverse-transcribed using oligo(dT) primer and Mo-MLV reverse transcriptase (Invitrogen) with DNAse I (Ambion) treatment for 30 min. The one-tenth of the produced cDNA was amplified by PCR using Taq DNA polymerase (Invitrogen) and two reporter sequence-specific primers. The PCR products were fluorescently labeled by primer extension with 6-arboxyfluorescein (6-FAM) 5'-labeled reporter sequence-specific primer (2 min at 95 C, 20 s at 68 C and 10 min at 72 C) and these products were digested with 5U of HpaI (New England Biolabs) for 2h at 37 C. The fragments were purified using Qiaquick PCR columns (Qiagen), analyzed on an ABI 3130xL genetic analyzer (Applied Biosystems) with peak positions identified by using a set of X-rhodamine (ROX)-labeled MapMarker1000 molecular weight standards (BioVentures). The raw capillary electrophoresis data was processed using Attagraph software (Attagene).

SMILES	outcome	AC50
Cc1cccc(Nc2cc(Cl)nc(SCC(=O)O)n2)c1C	inactive	–
CC(C)OC(=O)C(C)(C)Oc1ccc(C(=O)c2ccc(Cl)cc2)cc1	inactive	–
Cc1c(C)c2c(c(C)c1O)CCC(C)(COc1ccc(CC3SC(=O)NC3=O)cc1)O2 (stereo not given)	inactive	–
CC(C)(Oc1ccc(Cl)cc1)C(=O)O	inactive	–
C[C@]12C=CC(=O)C=C1CC[C@@H]1[C@@H]2C(=O)C[C@@]2(C)[C@H]1CC[C@]2(O)C(=O)CO	inactive	–
C[C@@H]1C[C@H]2[C@@H]3CCC4=CC(=O)C=C[C@]4(C)[C@@]3(F)[C@@H](O)C[C@]2(C)[C@@]1(O)C(=O)COP(=O)(O)O	inactive	–
C=C(c1ccc(C(=O)O)cc1)c1cc2c(cc1C)C(C)(C)CCC2(C)C	–	2.23 µM (active)
Cc1nc(-c2ccc(C(F)(F)F)cc2)sc1C(=O)NCc1ccc(OC(C)(C)C(=O)O)cc1	–	21.3 µM (active)
CN(CCOc1ccc(CC2SC(=O)NC2=O)cc1)c1ccccn1 (stereo not given)	inactive	–
Cc1ccc(C)c(OCCCC(C)(C)C(=O)O)c1	inactive	–
